What all share (assay): log2 ratio of Biotin-Ahx-Ub-VS probe labelling (fragment/DMSO); higher = less target engagement (more negative = stronger competition), active = hit call of the paper (q ≤ 0.05, log2 ratio ≤ -1)
Common to all, as to conditions: compound concentration: 200 uM; treatment time: 3 h

The target in one experiment is T1, OTUD6B (UniProt Q8N6M0).
T1 sequence (whole entry): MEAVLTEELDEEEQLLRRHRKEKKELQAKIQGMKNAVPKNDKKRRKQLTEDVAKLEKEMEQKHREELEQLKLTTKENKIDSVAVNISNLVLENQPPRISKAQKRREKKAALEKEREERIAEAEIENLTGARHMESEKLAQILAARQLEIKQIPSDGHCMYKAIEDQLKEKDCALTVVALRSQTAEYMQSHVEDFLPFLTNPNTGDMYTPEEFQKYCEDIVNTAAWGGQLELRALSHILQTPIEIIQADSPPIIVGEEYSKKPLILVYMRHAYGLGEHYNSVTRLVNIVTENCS
An outline of the steps:
(§1)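 HEK293T lysate in Tris/CHAPS/IGEPAL buffer with protease inhibitors (495 µg per sample) was given fragment at 200 µM or vehicle for 3 h, in triplicate. It then received Biotin-Ahx-Ub-VS at 0.5 µM final for 1 h. Labelled DUBs were NeutrAvidin-enriched, digested with LysC and trypsin, and run by diaPASEF LC-MS/MS. Values are average log2 fragment/vehicle ratios by unpaired t-test on global-median-normalised Spectronaut quantities of proteins with ≥2 unique peptides.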

Another experiment addresses T2, OTUD7B (UniProt Q6GQQ9).
T2 sequence (whole entry): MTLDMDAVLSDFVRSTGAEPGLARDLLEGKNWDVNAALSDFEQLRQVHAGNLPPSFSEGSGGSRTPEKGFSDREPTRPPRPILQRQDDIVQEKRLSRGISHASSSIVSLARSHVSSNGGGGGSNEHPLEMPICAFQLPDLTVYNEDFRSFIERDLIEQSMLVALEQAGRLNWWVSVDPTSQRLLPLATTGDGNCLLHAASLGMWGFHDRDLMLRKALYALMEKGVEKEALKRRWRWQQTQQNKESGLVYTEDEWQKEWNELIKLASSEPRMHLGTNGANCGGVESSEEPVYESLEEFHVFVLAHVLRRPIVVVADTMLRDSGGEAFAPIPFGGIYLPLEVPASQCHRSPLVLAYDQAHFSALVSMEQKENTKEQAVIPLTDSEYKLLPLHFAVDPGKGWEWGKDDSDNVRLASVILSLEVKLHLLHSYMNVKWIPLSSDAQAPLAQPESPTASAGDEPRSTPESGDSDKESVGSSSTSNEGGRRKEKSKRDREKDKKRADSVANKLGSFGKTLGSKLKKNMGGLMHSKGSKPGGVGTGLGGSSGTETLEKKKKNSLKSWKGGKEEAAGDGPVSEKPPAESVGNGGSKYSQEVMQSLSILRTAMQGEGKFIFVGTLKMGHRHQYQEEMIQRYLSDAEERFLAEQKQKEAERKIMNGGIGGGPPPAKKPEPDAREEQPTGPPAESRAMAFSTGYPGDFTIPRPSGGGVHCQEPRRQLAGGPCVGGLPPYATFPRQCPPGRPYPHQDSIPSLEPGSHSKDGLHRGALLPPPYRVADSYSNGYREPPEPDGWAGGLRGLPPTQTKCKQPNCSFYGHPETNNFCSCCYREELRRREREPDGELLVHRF
An outline of the steps:
as §1

The target of a further experiment is PRPF8 (UniProt Q6P2Q9). An outline of the steps:
as §1

The next experiment concerns the target T3, PSMD7 (UniProt P51665).
T3 sequence (whole entry): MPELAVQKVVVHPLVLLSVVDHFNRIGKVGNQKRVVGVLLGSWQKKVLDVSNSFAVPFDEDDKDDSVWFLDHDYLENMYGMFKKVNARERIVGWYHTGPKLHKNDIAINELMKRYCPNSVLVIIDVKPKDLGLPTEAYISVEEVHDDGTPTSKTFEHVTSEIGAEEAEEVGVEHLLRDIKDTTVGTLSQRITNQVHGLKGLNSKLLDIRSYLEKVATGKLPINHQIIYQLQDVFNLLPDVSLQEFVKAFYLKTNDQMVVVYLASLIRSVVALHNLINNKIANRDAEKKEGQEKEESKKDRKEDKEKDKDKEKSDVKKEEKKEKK
An outline of the steps: as §1

The target in the next experiment is UCHL1 (UniProt P09936). An outline of the steps: as §1
Chain of UCHL1 (P09936 whole entry, looked up): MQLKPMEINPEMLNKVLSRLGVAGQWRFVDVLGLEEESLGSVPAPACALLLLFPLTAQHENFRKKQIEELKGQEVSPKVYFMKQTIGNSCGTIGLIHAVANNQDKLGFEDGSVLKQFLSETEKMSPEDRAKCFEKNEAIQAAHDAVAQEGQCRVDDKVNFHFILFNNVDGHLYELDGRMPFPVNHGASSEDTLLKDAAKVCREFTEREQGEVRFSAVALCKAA
A further experiment has as its target T4, UCHL3 (UniProt P15374).
T4 sequence (whole entry): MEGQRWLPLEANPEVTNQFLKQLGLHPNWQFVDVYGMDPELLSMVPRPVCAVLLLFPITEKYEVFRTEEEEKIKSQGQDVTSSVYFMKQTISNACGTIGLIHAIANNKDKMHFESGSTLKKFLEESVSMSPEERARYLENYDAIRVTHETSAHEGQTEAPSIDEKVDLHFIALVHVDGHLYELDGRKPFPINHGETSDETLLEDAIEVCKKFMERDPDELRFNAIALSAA
An outline of the steps:
as §1

A further experiment concerns the target T5, UCHL5 (UniProt Q9Y5K5).
T5 sequence (whole entry): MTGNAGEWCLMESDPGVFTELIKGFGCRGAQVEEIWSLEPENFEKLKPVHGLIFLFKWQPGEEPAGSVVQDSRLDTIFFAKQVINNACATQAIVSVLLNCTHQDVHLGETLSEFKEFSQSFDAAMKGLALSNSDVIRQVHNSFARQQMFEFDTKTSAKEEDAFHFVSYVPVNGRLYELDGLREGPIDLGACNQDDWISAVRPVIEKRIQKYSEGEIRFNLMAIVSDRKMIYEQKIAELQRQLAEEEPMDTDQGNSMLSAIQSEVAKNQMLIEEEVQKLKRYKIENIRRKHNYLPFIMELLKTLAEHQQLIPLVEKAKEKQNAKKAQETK
An outline of the steps:
as §1

The next experiment has as its target USP10 (UniProt Q14694). An outline of the steps:
as §1

The target in the next experiment is T6, USP15 (UniProt Q9Y4E8).
T6 sequence (whole entry): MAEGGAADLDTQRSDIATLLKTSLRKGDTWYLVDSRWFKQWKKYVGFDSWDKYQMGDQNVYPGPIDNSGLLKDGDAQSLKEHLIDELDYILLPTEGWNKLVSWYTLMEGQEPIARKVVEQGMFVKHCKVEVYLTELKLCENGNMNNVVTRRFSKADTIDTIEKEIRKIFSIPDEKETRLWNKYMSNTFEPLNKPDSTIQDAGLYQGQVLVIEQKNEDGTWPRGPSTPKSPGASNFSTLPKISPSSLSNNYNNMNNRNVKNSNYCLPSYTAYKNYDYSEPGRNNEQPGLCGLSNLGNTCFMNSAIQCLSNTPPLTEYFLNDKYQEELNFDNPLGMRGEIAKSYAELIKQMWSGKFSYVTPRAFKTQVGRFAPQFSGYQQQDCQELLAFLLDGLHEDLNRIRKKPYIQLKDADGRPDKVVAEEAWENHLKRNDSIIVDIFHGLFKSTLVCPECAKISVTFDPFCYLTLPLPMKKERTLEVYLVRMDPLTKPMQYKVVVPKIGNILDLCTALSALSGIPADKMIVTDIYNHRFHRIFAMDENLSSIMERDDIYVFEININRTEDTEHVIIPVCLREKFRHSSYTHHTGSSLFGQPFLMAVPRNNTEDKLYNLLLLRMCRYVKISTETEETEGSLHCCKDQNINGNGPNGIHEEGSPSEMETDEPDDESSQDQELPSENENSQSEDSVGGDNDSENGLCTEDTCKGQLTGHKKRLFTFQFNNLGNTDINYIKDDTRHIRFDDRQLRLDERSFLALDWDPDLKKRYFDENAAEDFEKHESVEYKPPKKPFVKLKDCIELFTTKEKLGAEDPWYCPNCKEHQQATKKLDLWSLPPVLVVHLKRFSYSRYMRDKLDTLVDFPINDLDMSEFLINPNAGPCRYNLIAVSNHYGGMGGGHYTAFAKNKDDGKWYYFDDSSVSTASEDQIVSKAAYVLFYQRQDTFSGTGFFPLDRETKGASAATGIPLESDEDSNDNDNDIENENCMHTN
An outline of the steps: as §1

In another experiment the target is USP16 (UniProt Q9Y5T5). An outline of the steps: as §1
Chain of USP16 (Q9Y5T5 whole entry, looked up): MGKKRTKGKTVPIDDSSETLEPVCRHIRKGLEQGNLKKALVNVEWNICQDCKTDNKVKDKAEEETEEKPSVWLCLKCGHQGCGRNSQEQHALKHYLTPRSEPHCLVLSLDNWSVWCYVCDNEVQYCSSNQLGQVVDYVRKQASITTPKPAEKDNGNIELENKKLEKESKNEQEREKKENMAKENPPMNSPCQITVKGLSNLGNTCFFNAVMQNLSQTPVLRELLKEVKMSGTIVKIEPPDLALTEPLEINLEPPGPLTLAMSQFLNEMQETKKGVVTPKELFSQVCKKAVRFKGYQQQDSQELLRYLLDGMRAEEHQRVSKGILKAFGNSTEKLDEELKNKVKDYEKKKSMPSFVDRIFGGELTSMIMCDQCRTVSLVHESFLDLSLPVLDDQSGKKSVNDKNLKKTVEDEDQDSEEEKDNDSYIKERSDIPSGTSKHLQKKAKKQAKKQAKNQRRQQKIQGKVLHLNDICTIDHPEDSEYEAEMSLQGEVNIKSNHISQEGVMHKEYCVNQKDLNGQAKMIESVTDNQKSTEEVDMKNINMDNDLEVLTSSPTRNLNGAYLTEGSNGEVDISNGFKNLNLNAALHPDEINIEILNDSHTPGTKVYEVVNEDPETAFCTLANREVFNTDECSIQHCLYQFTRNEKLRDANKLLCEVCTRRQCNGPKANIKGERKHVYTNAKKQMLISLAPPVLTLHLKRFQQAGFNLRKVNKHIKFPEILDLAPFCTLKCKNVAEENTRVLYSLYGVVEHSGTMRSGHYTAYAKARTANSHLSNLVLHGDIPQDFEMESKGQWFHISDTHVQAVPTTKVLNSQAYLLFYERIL

Unmarked numbers belong to inactive results.

Chain of USP10 (Q14694 whole entry): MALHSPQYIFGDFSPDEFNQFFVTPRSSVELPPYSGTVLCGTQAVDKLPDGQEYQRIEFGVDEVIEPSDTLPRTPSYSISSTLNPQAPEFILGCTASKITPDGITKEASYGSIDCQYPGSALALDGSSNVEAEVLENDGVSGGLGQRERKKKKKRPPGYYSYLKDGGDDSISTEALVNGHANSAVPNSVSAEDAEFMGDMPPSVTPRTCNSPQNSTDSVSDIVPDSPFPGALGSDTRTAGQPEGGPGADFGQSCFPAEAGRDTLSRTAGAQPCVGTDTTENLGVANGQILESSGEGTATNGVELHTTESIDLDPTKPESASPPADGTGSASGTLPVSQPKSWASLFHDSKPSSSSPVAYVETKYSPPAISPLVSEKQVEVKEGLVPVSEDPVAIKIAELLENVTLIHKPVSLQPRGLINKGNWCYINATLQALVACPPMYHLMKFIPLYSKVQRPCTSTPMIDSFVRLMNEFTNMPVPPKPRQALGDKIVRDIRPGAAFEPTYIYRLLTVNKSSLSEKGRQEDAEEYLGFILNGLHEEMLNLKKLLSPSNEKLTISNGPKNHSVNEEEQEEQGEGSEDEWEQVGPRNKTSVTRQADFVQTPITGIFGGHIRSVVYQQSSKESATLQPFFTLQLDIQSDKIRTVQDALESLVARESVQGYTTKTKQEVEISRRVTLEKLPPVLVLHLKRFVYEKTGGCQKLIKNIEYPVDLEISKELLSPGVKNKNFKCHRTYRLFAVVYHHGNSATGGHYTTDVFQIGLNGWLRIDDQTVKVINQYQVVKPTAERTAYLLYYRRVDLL

Turning to `Cc1ccc(C)c(Oc2ccc(CNC(=O)CCl)cn2)c1.Cl`, the “log2 ratio of Biotin-Ahx-Ub-VS probe labelling” value with OTUD6B was -0.139; with OTUD7B it was -1.04 (active); in the experiment with PRPF8 it was -0.126; in the experiment with PSMD7, -0.306; with UCHL1, -1.3 (active); in the experiment with UCHL3, -1.04 (active). The “log2 ratio of Biotin-Ahx-Ub-VS probe labelling” value is -0.435 with UCHL5, -0.166 with USP10, -0.359 with USP15 and -0.0509 with USP16.

The record behind these values is the supplement of paper PMC11732987, “Enantioselective OTUD7B fragment discovery through chemoproteomics screening and high-throughput optimisation” (Communications Chemistry, 2025).
